PubChem BioAssay (NCATS)
Records with an inconclusive call do not appear. Activity calls are given as the source filed them. Calls follow the shape of the dose curve; as a rule, active = well fitted cell-killing curve with a large enough effect; inconclusive = small, poorly fitted or top-dose-only effect, or effect the other way; inactive = flat fitted curve, though single readings scatter.

Assays:
Experiment in all cases: Primary qHTS to identify gynecologic anti-cancer compounds using libraries of approved drugs and bioactive compounds (AID 1345084); also: nearly all actives have a fitted effect of over 55% in size
Conditions in all cases: Gynecologic cancer cell panel viability, ATPlite luminescence, 48 h; series mostly up to 57.5 µM
OV90 = system: OV90
Method in brief: (§1)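 In this quantitative HTS, cell killing is estimated from loss of ATP-dependent luciferase light. Cells see five compound concentrations over a 48 h exposure.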

PA-1 = system: PA-1
Method in brief: as §1

SKOV3 = system: SKOV3
Method in brief: as §1

Tov-21-G = system: Tov-21-G
Method in brief: as §1

Tov112D = system: Tov112D
Method in brief: as §1
% is scaled to controls: 0 for no effect and ±100 for the full control effect.

CC(=O)NC1C(OC2CCC3(C)C(CCC4(C)C3CC=C3C5CC(C)(C)CCC5(C(=O)O)C(O)CC34C)C2(C)C)OC(CO)C(O)C1O (stereo not given)
inactive: Potency (OV90) | Potency (PA-1) | Potency (SKOV3) | Potency (Tov-21-G) | Potency (Tov112D)

CC1=C2C(=O)C=C(CO[C@@H]3O[C@H](CO)[C@@H](O)[C@H](O)[C@H]3O)[C@@H]2[C@H]2OC(=O)[C@H](C)[C@@H]2[C@@H](O)C1
inactive: Potency (OV90) | Potency (PA-1) | Potency (SKOV3) | Potency (Tov-21-G) | Potency (Tov112D)

COC(=O)C1=COC(OC2OC(CO)C(O)C(O)C2O)C2C(C)C(OC(=O)/C=C/c3ccc(O)cc3)C(O)C12 (stereo not given)
inactive: Potency (OV90) | Potency (PA-1) | Potency (SKOV3) | Potency (Tov-21-G) | Potency (Tov112D)

CC[C@H](C)[C@H](NC(=O)[C@H](Cc1ccc(O)cc1)NC(=O)[C@@H](N)C(C)C)C(=O)N[C@@H](Cc1cnc[nH]1)C(=O)N1CCC[C@H]1C(=O)N[C@@H](Cc1ccccc1)C(=O)O
inactive: activity change, negative = cytotoxicity (OV90) -1.9% [at 6.55 µM] | activity change, negative = cytotoxicity (PA-1) 4.28% [at 6.55 µM] | activity change, negative = cytotoxicity (SKOV3) 16.8% [at 6.55 µM] | activity change, negative = cytotoxicity (Tov-21-G) 1.06% [at 6.55 µM] | activity change, negative = cytotoxicity (Tov112D) 12.4% [at 6.55 µM]

N#Cc1cccc(-c2nc(-c3cccnc3)no2)c1
inactive: Potency (OV90) | Potency (PA-1) | Potency (SKOV3) | Potency (Tov-21-G) | Potency (Tov112D)

C[C@H]1CC[C@H]2[C@@H](C=C[C@@](C)(O)[C@]2(C)C(=O)CCO)C1
inactive: Potency (OV90) | Potency (PA-1) | Potency (SKOV3) | Potency (Tov-21-G) | Potency (Tov112D)

C=C(C)[C@@H]1CC[C@]2(C(=O)O)CC[C@]3(C)[C@H](CCC4[C@@]5(C)CCC(=O)C(C)(C)C5C(O)C[C@]43C)C12 (stereo not given in full)
inactive: Potency (OV90) | Potency (PA-1) | Potency (SKOV3) | Potency (Tov-21-G) | Potency (Tov112D)

CC(NC(=O)CC(=O)O)C(=O)Nc1ccccc1C(N)=O (stereo not given)
inactive: Potency (OV90) | Potency (PA-1) | Potency (SKOV3) | Potency (Tov-21-G) | Potency (Tov112D)

COc1cc(C(=O)OC[C@@]2(O)CO[C@@H](O[C@H]3[C@H](Oc4ccc(O)cc4)O[C@H](CO)[C@@H](O)[C@@H]3O)[C@@H]2O)cc(OC)c1O
inactive: Potency (OV90) | Potency (PA-1) | Potency (SKOV3) | Potency (Tov-21-G) | Potency (Tov112D)

O=C(OC1C=C(CO)C2C(OC3OC(CO)C(O)C(O)C3O)OC=CC12O)c1ccc(O)cc1 (stereo not given)
inactive: Potency (OV90) | Potency (PA-1) | Potency (SKOV3) | Potency (Tov-21-G) | Potency (Tov112D)

COc1cn(-c2ccc(-n3cccn3)cc2F)nc(-c2ccnn2-c2ccccc2)c1=O
inactive: Potency (OV90) | Potency (PA-1) | Potency (SKOV3) | Potency (Tov-21-G) | Potency (Tov112D)

CCc1cc(CC[C@]2(C3CCCC3)CC(O)=C(Cc3nc4nc(C)cc(C)n4n3)C(=O)O2)cc(CC)n1
inactive: Potency (OV90) | Potency (PA-1) | Potency (SKOV3) | Potency (Tov-21-G) | Potency (Tov112D)

CC(=O)NC1CC(=O)C23C(=O)NC(Cc4c[nH]c5ccccc45)C2C(C)=C(C)C(O)C3/C=C/CC(C)/C=C(/C)C(O)C1O (stereo not given)
inactive: Potency (OV90) | Potency (PA-1) | Potency (SKOV3) | Potency (Tov-21-G) | Potency (Tov112D)

COc1ccccc1CN[C@H]1CCCN[C@H]1c1ccccc1
inactive: Potency (OV90) | Potency (PA-1) | Potency (SKOV3) | Potency (Tov-21-G) | Potency (Tov112D)

COC(=O)/C=C/c1ccc(O[C@@H]2O[C@H](CO)[C@@H](O)[C@H](O)[C@H]2O)cc1
inactive: Potency (OV90) | Potency (PA-1) | Potency (SKOV3) | Potency (Tov-21-G) | Potency (Tov112D)

CNc1nc(Cc2ccccc2)nc2c1CCNC[C@@H]2C
inactive: Potency (OV90) | Potency (PA-1) | Potency (SKOV3) | Potency (Tov-21-G) | Potency (Tov112D)

C=C(C(=O)OC)[C@]12O[C@@](C)(CC[C@@]3(O)/C(=C\C)C(=O)O[C@]3(C)C[C@@H]1OC(=O)C(CO)CN1CCCC1C(=O)O)CC2=O (stereo not given in full)
inactive: Potency (OV90) | Potency (PA-1) | Potency (SKOV3) | Potency (Tov-21-G) | Potency (Tov112D)

NC1Nc2ccccc2C1(N)CC1NC(=O)C(Cc2ccccc2)NC(=O)C(Cc2ccccc2)NC1=O (stereo not given)
inactive: Potency (OV90) | Potency (PA-1) | Potency (SKOV3) | Potency (Tov-21-G) | Potency (Tov112D)
